MITF inh – human MITF inhibition, primary screen; O75030; AlphaScreen MITF homodimerization, bead proximity signal; inhibition, % at 2.6 µM; actives 0.91% (n = 650,000); AID 1259374; in the data active means inhibition above about 50%
FBW7 act – activators of human E3 ligase FBW7; actives 0.13% (n = 650,000); AID 1259310; AlphaScreen FBW7–phospho-cyclin E peptide binding, activator screen; Q969H0; normalized activity (activation), % at 26.1 µM; in the data active means normalized activity above about 1.9%;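 further: purified mutant Fbw7 with reduced substrate affinity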
TEAD-YAP inh – TEAD-YAP interaction inhibition | HEK-TIYL cells, TEAD-Gal4/YAP UAS-luciferase luminescence | inhibition, % at 9.12 µM | actives 1.4% (n = 640,000) | AID 1259422; in the data active means inhibition above about 32%
GPR151 activ – activators of human GPR151; activation, % at 11.2 µM; actives 1% (n = 650,000); PathHunter beta-arrestin GPR151 cells, luminescence; Q8TDV0; in the data active means activation above about 4.9%
Target sequence (Q8TDV0 whole entry, looked up): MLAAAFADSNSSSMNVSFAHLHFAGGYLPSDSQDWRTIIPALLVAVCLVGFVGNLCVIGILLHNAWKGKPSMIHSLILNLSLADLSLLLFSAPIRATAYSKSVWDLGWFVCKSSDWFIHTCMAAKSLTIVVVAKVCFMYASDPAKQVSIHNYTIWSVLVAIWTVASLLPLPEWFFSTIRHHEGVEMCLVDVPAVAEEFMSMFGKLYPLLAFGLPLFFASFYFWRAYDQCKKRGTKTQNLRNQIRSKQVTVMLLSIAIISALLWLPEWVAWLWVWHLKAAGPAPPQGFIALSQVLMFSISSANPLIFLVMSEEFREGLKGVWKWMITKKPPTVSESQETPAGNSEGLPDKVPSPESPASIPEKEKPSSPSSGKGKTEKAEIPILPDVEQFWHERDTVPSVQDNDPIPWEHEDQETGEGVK
MITF confirm – human MITF inhibition, confirmation. shares compounds with MITF inh. AlphaScreen MITF homodimerization, biotin/His-MITF beads. inhibition, % at 2.6 µM. actives 16% (n = 4,700). AID 1259372;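 active means inhibition above a cutoff derived from the DMSO control wells, cut at about 28% in these data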;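 further: inhibitors lower the bead chemiluminescence by keeping MITF from dimerizing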
AS interf DR – counter-screen: compounds optically interfering with AlphaScreen; shares compounds with MITF inh; AlphaScreen optical interference counterscreen, cell-free; IC50, µM; actives 6% (n = 480); call rule not given here
AlphaScreen intf2 – optically interferes with AlphaScreen signal | shares compounds with MITF inh | LysRS AlphaScreen counterscreen, signal interference, triplicate | inhibition, % at 2.6 µM | actives 7.6% (n = 4,700) | AID 1259376;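 active means inhibition above a cutoff derived from the DMSO control wells, cut at about 30% in these data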
Hits are given with their value. In the library only some 3.4% were active in any assay of this set; here they are far more common.

Results for CNC(=O)COc1cc(-c2cn[nH]c2)ccc1NC(=O)C1COc2ccc(OC)cc2C1 (configuration not stated) ?
MITF inh: 66; FBW7 act: inactive; TEAD-YAP inh: inactive; GPR151 activ: inactive; MITF confirm: 52; AS interf DR: inactive; AlphaScreen intf2: inactive

Results for CN(C)c1ccc(N=c2cc(-c3ccccc3)cc(-c3ccccc3)s2)cc1 ?
MITF inh: 54; FBW7 act: inactive; TEAD-YAP inh: inactive; GPR151 activ: inactive; MITF confirm: inactive; AlphaScreen intf2: inactive

What do the screens show for `Clc1ccc2nc(CSc3nc4ccccn4n3)cn2c1`?
MITF inh: inactive; FBW7 act: inactive; TEAD-YAP inh: inactive; GPR151 activ: inactive

Results for O=C(NCC1CCCO1)C1CCC(Cn2c(SCC(=O)N3CCN(c4ccccc4)CC3)nc3ccccc3c2=O)CC1 (configuration not stated) ?
MITF inh: inactive; FBW7 act: inactive; TEAD-YAP inh: inactive; GPR151 activ: inactive

How did O=c1cc(-c2ccccc2)nc2nn[nH]n12 do in these assays?
MITF inh: inactive; FBW7 act: inactive; TEAD-YAP inh: inactive; GPR151 activ: inactive

Results for CCCC(=O)NC(c1ccc(O)c(OCC)c1)c1cc([N+](=O)[O-])c2cccnc2c1O (configuration not stated) ?
MITF inh: inactive; FBW7 act: inactive; TEAD-YAP inh: inactive; GPR151 activ: inactive

What do the screens show for `Cc1c(C#N)c(O)n(CCCO)c(=O)c1N=Nc1c(C)n(C)n(-c2ccccc2)c1=O`?
MITF inh: 84; FBW7 act: inactive; TEAD-YAP inh: inactive; GPR151 activ: inactive; MITF confirm: inactive; AlphaScreen intf2: 100

How did Cc1ccc(Cl)cc1NC(=O)c1ccc(NCCN2C(=O)CCC2=O)c([N+](=O)[O-])c1 do in these assays?
MITF inh: inactive; FBW7 act: inactive; TEAD-YAP inh: inactive; GPR151 activ: inactive

How did COc1ccc(C(=O)N/C(=C\c2ccc([N+](=O)[O-])cc2)C(=O)Nc2ccc(C)c(C)c2)c(Cl)c1 do in these assays?
MITF inh: 61; FBW7 act: inactive; TEAD-YAP inh: inactive; GPR151 activ: inactive; MITF confirm: inactive; AlphaScreen intf2: inactive

Results for COc1cc(Nc2cc(Nc3ccccc3C(N)=O)ccn2)cc(OC)c1OC ?
MITF inh: inactive; FBW7 act: inactive; TEAD-YAP inh: inactive; GPR151 activ: inactive

What do the screens show for `c1cncc(Nc2nc(NCc3nc4ccccc4[nH]3)c3ncn(C4CCCCC4)c3n2)c1`?
MITF inh: inactive; FBW7 act: inactive; TEAD-YAP inh: 70.4; GPR151 activ: inactive

What do the screens show for `CNC(=O)/C(C#N)=C\c1ccc(N2CCCC2)o1`?
MITF inh: inactive; FBW7 act: inactive; TEAD-YAP inh: inactive; GPR151 activ: inactive

Results for CS(=O)(=O)NCCSc1nnnn1-c1ccccc1 ?
MITF inh: 55; FBW7 act: inactive; TEAD-YAP inh: inactive; GPR151 activ: inactive; MITF confirm: inactive; AlphaScreen intf2: inactive

How did COc1cc(OC)c(OC)cc1CN1CCN(Cc2ccc(C)cc2)CC1 do in these assays?
MITF inh: 63; FBW7 act: inactive; TEAD-YAP inh: inactive; GPR151 activ: inactive; MITF confirm: 71; AS interf DR: inactive; AlphaScreen intf2: inactive

Results for CN(C)CCCOc1cccc(Oc2ccccc2)c1 ?
MITF inh: 61.7; FBW7 act: inactive; TEAD-YAP inh: inactive; GPR151 activ: inactive; MITF confirm: inactive; AlphaScreen intf2: inactive

How did Cc1cccc(Nc2cc(N3CCOCC3)c3noc4c3c2C(=O)c2ccccc2-4)c1 do in these assays?
MITF inh: inactive; FBW7 act: inactive; TEAD-YAP inh: inactive; GPR151 activ: inactive

Results for COc1ccc(CN2CCN(C/C=C/c3ccccc3)CC2)cc1O ?
MITF inh: 61.5; FBW7 act: inactive; TEAD-YAP inh: inactive; GPR151 activ: inactive; MITF confirm: inactive; AlphaScreen intf2: inactive

How did CCOc1ccccc1C(=O)Nc1ccc2c(c1)C(=O)Nc1ccccc1O2 do in these assays?
MITF inh: 53; FBW7 act: inactive; TEAD-YAP inh: inactive; GPR151 activ: inactive; MITF confirm: inactive; AlphaScreen intf2: inactive

How did Fc1ccc(NCc2nnc(SCCN3CCOCC3)n2-c2ccccc2)cc1 do in these assays?
MITF inh: 67; FBW7 act: inactive; TEAD-YAP inh: inactive; GPR151 activ: inactive; MITF confirm: inactive; AlphaScreen intf2: inactive

Results for COc1ccc2nc(CN3CCN(C(=O)C4CC4)CC3)[nH]c2c1 ?
MITF inh: 68; FBW7 act: inactive; TEAD-YAP inh: inactive; GPR151 activ: inactive; MITF confirm: inactive; AlphaScreen intf2: inactive

How did O=C(Nc1ccc(S(=O)(=O)N2CCC(c3nc4ccccc4[nH]3)CC2)cc1)c1cccc(Cl)c1 do in these assays?
MITF inh: inactive; FBW7 act: inactive; TEAD-YAP inh: inactive; GPR151 activ: inactive

How did CCOC(=O)c1[nH]c2ccc(OC)cc2c1NC(=O)CNc1nccs1 do in these assays?
MITF inh: inactive; FBW7 act: inactive; TEAD-YAP inh: inactive; GPR151 activ: inactive

What do the screens show for `CC(C)C(=O)N1CCc2c(nc(N3CCOCC3)[nH]c2=O)C1`?
MITF inh: inactive; FBW7 act: inactive; TEAD-YAP inh: inactive; GPR151 activ: inactive

Results for Cc1ccc(C(=O)Nc2ccc(C)c(C)c2)o1 ?
MITF inh: inactive; FBW7 act: inactive; TEAD-YAP inh: inactive; GPR151 activ: inactive

How did COc1cc(CN2CCN(C3CCCCC3)CC2)cc(OC)c1O do in these assays?
MITF inh: 65; FBW7 act: inactive; TEAD-YAP inh: inactive; GPR151 activ: inactive; MITF confirm: inactive; AlphaScreen intf2: inactive

What do the screens show for `COc1ccc(CN2CCN(Cc3ccc(C(F)(F)F)cc3)CC2)c(OC)c1`?
MITF inh: 68; FBW7 act: inactive; TEAD-YAP inh: inactive; GPR151 activ: inactive; MITF confirm: inactive; AlphaScreen intf2: inactive

Results for COc1ccc2cc(-c3[nH]ncc3CN(C)Cc3nc(-c4cccnc4)no3)ccc2c1 ?
MITF inh: inactive; FBW7 act: inactive; TEAD-YAP inh: inactive; GPR151 activ: inactive

How did O=C(NCCC[N+]1=CC=NC1c1ccccc1)N1CCCc2nc(-c3ccc(Br)cc3)ccc21 (configuration not stated) do in these assays?
MITF inh: inactive; FBW7 act: inactive; GPR151 activ: inactive

What do the screens show for `CCOC(=O)C1CCN(C(=O)C2CCN(Cc3ccc(CC)cc3)CC2)CC1`?
MITF inh: 61; FBW7 act: inactive; TEAD-YAP inh: inactive; GPR151 activ: inactive; MITF confirm: inactive; AlphaScreen intf2: inactive

Results for CCOC(=O)CCCCC(=O)c1[nH]c(=O)[nH]c1Cn1ccnc1 ?
MITF inh: inactive; FBW7 act: inactive; TEAD-YAP inh: inactive; GPR151 activ: inactive

Results for COc1ccc2c3c(cccc13)C(=O)N(C)C2=O ?
MITF inh: 67; FBW7 act: inactive; TEAD-YAP inh: inactive; GPR151 activ: inactive; MITF confirm: 76; AS interf DR: inactive; AlphaScreen intf2: inactive

What do the screens show for `N#CCCN(CCC#N)C(=O)c1ccc(Cl)cc1[N+](=O)[O-]`?
MITF inh: inactive; FBW7 act: inactive; TEAD-YAP inh: inactive; GPR151 activ: inactive

Compound activity as filed in PubChem.
